{
  "source": "PubChem BioAssay AID651863",
  "about": "(Broad Institute, 2012)",
  "note": "Entries with a potency or affinity are not part of this list. Unmarked numbers belong to inactive results. The source made the active and inactive calls.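 Rule for the calls: active = compounds whose fitted half-maximal cell-killing dose is at most twice the top tested dose; inconclusive = flat curve with 30 to 70 percent signal loss, or poor fit; inactive = the rest.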",
  "data": [
    {"test": "kidney cell line viability loss – HEK293T, luminescence plate reader, powder samples, set 4, cytotoxicity control, dose response (AID 651863)", "conditions": "CellTiter-Glo ATP luminescence, 48 h; series mostly up to 26 µM", "values": [
      {"smiles": "O=C(O)c1ccccc1C(=O)NC[C@@H]1c2ccccc2CCN1C(=O)[C@@H]1CCCC[C@@H]1C(=O)O", "outcome": "inactive"},
      {"smiles": "O=C(O)C1CCCCC1C(=O)N1CCc2ccccc2C1c1ccccc1", "note": "(configuration not stated)", "outcome": "inactive"},
      {"smiles": "CCOC(=O)Cc1nc(NS(=O)(=O)c2c(C)cc(C)cc2C)c2ccccc2n1", "outcome": "inactive"},
      {"smiles": "O=C(O)[C@H]1CCCC[C@H]1C(=O)N1CCc2ccccc2[C@H]1CNc1nc(Cl)nc2ccccc12", "outcome": "inactive"},
      {"smiles": "Cc1ccc(S(=O)(=O)Nc2cc(C(C(=O)OC(C)C)C(=O)C(F)(F)F)c(O)c3ccccc23)cc1", "note": "(configuration not stated)", "outcome": "inactive"},
      {"smiles": "Cc1cc(C)c(S(=O)(=O)Nc2nc(N(C)C)nc3ccccc23)c(C)c1", "outcome": "inactive"},
      {"smiles": "Cc1ccc(S(=O)(=O)NC[C@@H]2c3ccccc3CCN2C(=O)[C@@H]2CCCC[C@@H]2C(=O)O)c(C)c1", "outcome": "inactive"},
      {"smiles": "O=C(O)C1CCCCC1C(=O)N1CCc2ccccc2C1CN1C(=O)c2ccccc2S1(=O)=O", "note": "(configuration not stated)", "outcome": "inactive"},
      {"smiles": "O=C(O)C1CCCCC1C(=O)N1CCc2ccccc2C1CN1C(=O)Cc2ccccc2C1=O", "note": "(configuration not stated)", "outcome": "inactive"},
      {"smiles": "COC(=O)[C@H]1CCCC[C@H]1C(=O)N1CCc2ccccc2[C@H]1CN1C(=O)c2ccccc2C1=O", "outcome": "inactive"},
      {"smiles": "O=C(O)C1CCCCC1C(=O)N1CCc2ccccc2[C@H]1C(=O)NCCc1ccccc1", "note": "(some centres not stated)", "outcome": "inactive"},
      {"smiles": "Cc1ccccc1S(=O)(=O)Nc1cc(C(C(=O)OC(C)C)C(=O)C(F)(F)F)c(O)c2ccccc12", "note": "(configuration not stated)", "outcome": "inactive"},
      {"smiles": "COC(=O)CNc1nc(NS(=O)(=O)c2c(C)cc(C)cc2C)c2ccccc2n1", "outcome": "inactive"},
      {"smiles": "Cc1cc(C)c(S(=O)(=O)Nc2nc(NCCO)nc3ccccc23)c(C)c1", "outcome": "inactive"},
      {"smiles": "O=C1c2ccccc2C(=O)N1CC1c2ccccc2CCN1C(=O)Cc1ccccc1", "note": "(configuration not stated)", "activity change, negative = cytotoxicity": "0.765% [at 6 µM]"},
      {"smiles": "O=C(NC[C@@H]1c2ccccc2CCN1C(=O)[C@@H]1CCCC[C@@H]1C(=O)O)c1ccc(CCl)cc1", "outcome": "inactive"},
      {"smiles": "O=C(O)C1CCCCC1C(=O)Nc1ccccc1CN1C(=O)c2ccccc2C1=O", "note": "(configuration not stated)", "outcome": "inactive"},
      {"smiles": "O=C(O)[C@H]1CCCC[C@H]1C(=O)N1CCc2ccccc2[C@H]1CNS(=O)(=O)c1ccc([N+](=O)[O-])cc1", "outcome": "inactive"},
      {"smiles": "CC(C)CNc1nc(NS(=O)(=O)c2ccccc2)c2ccccc2n1", "outcome": "inactive"},
      {"smiles": "CCOC(=O)C(C(=O)OCC)c1nc(NS(=O)(=O)c2c(C)cc(C)cc2C)c2ccccc2n1", "outcome": "inactive"},
      {"smiles": "COc1ccccc1CCNC(=O)[C@@H]1c2ccccc2CCN1C(=O)C1CCCCC1C(=O)O", "note": "(some centres not stated)", "outcome": "inactive"},
      {"smiles": "O=C(NCCO)c1ccccc1C(=O)NC[C@@H]1c2ccccc2CCN1C(=O)C1CCCCC1C(=O)O", "note": "(some centres not stated)", "outcome": "inactive"},
      {"smiles": "O=C(O)CCCC(=O)N1CCc2ccccc2C1CN1C(=O)c2ccccc2C1=O", "note": "(configuration not stated)", "outcome": "inactive"},
      {"smiles": "O=C(O)C1CCCCC1C(=O)NCC1c2ccccc2CCN1C(=O)Cc1ccccc1", "note": "(configuration not stated)", "outcome": "inactive"},
      {"smiles": "Cc1ccc(S(=O)(=O)NNc2nc(C(C(=O)OC(C)C)C(=O)C(F)(F)F)nc3ccccc23)cc1", "note": "(configuration not stated)", "outcome": "inactive"},
      {"smiles": "O=C(O)/C=C\\C(=O)N1CCc2ccccc2C1CN1C(=O)c2ccccc2C1=O", "note": "(configuration not stated)", "outcome": "inactive"},
      {"smiles": "O=C(O)c1ccccc1C(=O)N1CCc2ccccc2C1CN1C(=O)c2ccccc2C1=O", "note": "(configuration not stated)", "outcome": "inactive"},
      {"smiles": "O=C(Oc1cc(CN2C(=O)c3ccccc3C2=O)c2ccccc2[n+]1[O-])c1cccc(Cl)c1", "outcome": "inactive"},
      {"smiles": "O=C(NC[C@@H]1c2ccccc2CCN1C(=O)[C@@H]1CCCC[C@@H]1C(=O)O)c1ccccc1", "outcome": "inactive"},
      {"smiles": "O=C(O)CCC(=O)N1CCc2ccccc2C1CN1C(=O)c2ccccc2C1=O", "note": "(configuration not stated)", "outcome": "inactive"},
      {"smiles": "O=C(O)[C@@H]1CCCN1C(=O)N1CCc2ccccc2[C@H]1CN1C(=O)c2ccccc2C1=O", "outcome": "inactive"},
      {"smiles": "C[C@H](NC(=O)C1CCCC[C@H]1C(=O)O)c1ccccc1", "note": "(mixture of isomers)", "outcome": "inactive"}
    ]}
  ]
}
